From the supplement of paper PMC6658780
Counter-ions that a name gives are not always drawn. ± gives the standard deviation of the averaged measurements.

What follows are compounds tested on Escherichia coli ATCC BAA-2469 (assay: percent growth inhibition of drug alone vs DMSO control; higher = more growth inhibition). Settings: antibiotic (0.125x MIC): none (0.1% DMSO); 7 µM.
Description: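 Prestwick drugs tested at 20 uM and 7 uM with an antibiotic at 0.125x MIC (16 mg/L when MIC >128 mg/L) against E. coli ATCC BAA-2469 (NDM-1) in CAMHB, 384-well plates, duplicate runs. Percent growth inhibition was computed from OD600 (24 h minus 0 h) relative to DMSO wells. Drug + DMSO-only wells are also given. […]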

Row | Compound | percent growth inhibition of drug alone [%]
1 | CCCNC(C)(C)COC(=O)c1ccccc1 [Meprylcaine hydrochloride] | 0.029 ± 2.2
2 | Nc1nc(F)nc2c1ncn2[C@@H]1O[C@H](CO)[C@@H](O)[C@@H]1O [Fludarabine] | 23 ± 20
3 | C#C[C@]1(OC(C)=O)CC[C@H]2[C@@H]3CCC4=C[C@@H](OC(C)=O)CC[C@@H]4[C@H]3CC[C@@]21C [Ethynodiol diacetate] | -1.57 ± 7.4
4 | Cn1c(=O)c2c(ncn2C)n(C)c1=O [Caffeine] | 1.12 ± 0.78
5 | CS(=O)(=O)c1ccc([C@@H](O)[C@@H](CO)NC(=O)C(Cl)Cl)cc1 [Thiamphenicol] | 4.47 ± 3.6
6 | O=C1c2c(O)ccc(O)c2C(=O)c2c(NCCNCCO)ccc(NCCNCCO)c21 [Mitoxantrone dihydrochloride] | 7.78 ± 5.1
7 | CCCOc1ccc2[nH]c(NC(=O)OC)nc2c1 [Oxibendazol] | 0.775 ± 0.31
8 | CCCCNc1c(C(=O)OCC)c(C)nc2c1cnn2CC [Tracazolate hydrochloride] | 3.29 ± 0.5
9 | O=C1NCCN1c1ncc([N+](=O)[O-])s1 [Niridazole] | 19.9 ± 7.6
10 | CC(=O)c1ccc2c(c1)N(CCCN1CCC(CCO)CC1)c1ccccc1S2 [Piperacetazine] | 0.548 ± 3.2
11 | O=C(N[C@H](CO)[C@H](O)c1ccc([N+](=O)[O-])cc1)C(Cl)Cl [Chloramphenicol] | 27.7 ± 12
12 | CC[C@H]1OC(=O)[C@H](C)[C@@H](O[C@H]2C[C@@](C)(OC)[C@@H](O)[C@H](C)O2)[C@H](C)[C@@H](O[C@@H]2O[C@H](C)C[C@H](N(C)C)[C@H]2O)[C@](C)(O)C[C@@H](C)CN(C)[C@H](C)[C@@H](O)[C@]1(C)O [Azithromycin] | 22.2 ± 12
13 | O=C1CN(/N=C/c2ccc([N+](=O)[O-])o2)C(=O)N1 [Nitrofurantoin] | 5.87 ± 5.7

Same assay, conditions: antibiotic (0.125x MIC): none (0.1% DMSO); 20 µM

Row | Compound | percent growth inhibition of drug alone [%]
14 | CCCNC(C)(C)COC(=O)c1ccccc1 [Meprylcaine hydrochloride] | -0.823 ± 0.32
15 | Nc1nc(F)nc2c1ncn2[C@@H]1O[C@H](CO)[C@@H](O)[C@@H]1O [Fludarabine] | 59.1 ± 4.9
16 | C#C[C@]1(OC(C)=O)CC[C@H]2[C@@H]3CCC4=C[C@@H](OC(C)=O)CC[C@@H]4[C@H]3CC[C@@]21C [Ethynodiol diacetate] | -0.574 ± 3.8
17 | Cn1c(=O)c2c(ncn2C)n(C)c1=O [Caffeine] | -1.35 ± 0.22
18 | Nc1ncn(C2OC(CO)C(O)C2O)c(=O)n1 (configuration not stated) [Azacytidine-5] | 111 ± 10
19 | CCCOc1ccc2[nH]c(NC(=O)OC)nc2c1 [Oxibendazol] | 2.44 ± 0.18
20 | CCCCNc1c(C(=O)OCC)c(C)nc2c1cnn2CC [Tracazolate hydrochloride] | -0.173 ± 5.2
21 | CN(C)c1ccc(O)c2c1C[C@H]1C[C@H]3[C@H](N(C)C)C(O)=C(C(N)=O)C(=O)[C@@]3(O)C(O)=C1C2=O [Minocycline hydrochloride] | 110 ± 14
22 | CC(=O)c1ccc2c(c1)N(CCCN1CCC(CCO)CC1)c1ccccc1S2 [Piperacetazine] | 0.302 ± 2.2
